Measurements published in PubChem BioAssay (EPA / NIEHS).
Activity calls are given as the source filed them. How the source made its calls: active means hit-call score of the fitted dose curve at least 0.9, where 1 is the maximum; inactive means score below 0.9.

read-out: growth arrest and DNA damage 45 (GADD45B), GADD45B (gene 4616); assay: LTEA_HepaRG_GADD45B: Life Technologies and Expression Analysis (LTEA) Assay for growth arrest and DNA damage 45 (GADD45B) using HepaRG (AID 2283461); conditions: mRNA level, 48 h; actives raise or lower the signal
Description: LTEA_HepaRG is a cell based, multiplexed-readout assay that uses HepaRG, a human liver cell line, with measurements taken at 48 hours after chemical dosing on a 96-well plate.LTEA_HepaRG_GADD45B is one of 102 assay component(s) measured in the LTEA HepaRG cell culture assay. It is a marker of Cell proliferation, survival, death.Data from the assay component LTEA_HepaRG_GADD45B was analyzed into 1 endpoint. This assay endpoint, LTEA_HepaRG_GADD45B, was analyzed with bidirectional fitting relative to DMSO as the negative control and baseline of activity. Using a type of inducible reporter, measures of mRNA induction for gain or loss-of-signal activity can be used to understand regulation of transcription factor activity. To generalize the intended target to other relatable targets, this assay endpoint is annotated to the mutagenicity response intended target family, where the subfamily is Cell proliferation, survival, death.
A total of 1060 chemcials from the ToxCast library were tested in eight-point concentration-response experiments. Cell culture and cytotoxicity assays were conducted at Thermo Fisher Scientific's Custom Services facility (Madison, WI). A single lot of human HepaRG cells (Thermo Fisher Scientific, Frederick, MD) was used for the cell culture experiments. 96-well format collagen type I coated plates of human HepaRG cells were prepared using established methods. Briefly, cryopreserved HepaRG cells were thawed, plated at a density of approximately 100,000 cells/well in HepaRG Thaw, Plate, and General Purpose media (HPRG770, Thermo Fisher Scientific), and incubated for 48 hours. 0.5% DMSO was selected as vehicle control to balance the requisite need of DMSO in HepaRG cultures to maintain differentiation (for example, baseline metabolism, proportions of hepatocytes vs. cholangiocytes), while enabling further hepatic receptor pathway activation (for example, PXR and CAR) in response to chemical exposure. 48 hours after plating, the culture medium was replaced with HepaRG Serum-Free Incudtion Media. Cells were exposed to each test chemical in duplicate and maintained in CO2 incubators for another 48 hours. Chemical plates were thawed to room temperature and 200x concentrations of treatment groups were prepared. 8-point conentration-reponse curves were made with the highest exposure at 100 uM, followed by half-log dilutions, all in 0.5% DMSO. Each test plate contained variouse controls, induction positive controls (1mM phenobarbital), cytotoxicity positive controls ([…] aflatoxin B1), vehicle controls (0.5% DMSO), and total lysis controls (0.5% DMSO). Cell morphology images were taken using an Essen IncuCyte FLR automated microscope, with six 96-well plates imaged in about 24 minutes. Images were captured and exported and JPEG files. Spent culture media was transfered to black-well plates for the LDH assay, and remaining media was sorted at -80 C for later use. Cells were treated with RLT buffer and frozen until shipped for gene expression analysis. Total RNA was isolated from the cell suspension in 75 uL of Buffer RLT (Qiagen, Germantown, MD 20874) by Quintiles/Expression Analysis (Durham, NC) using a custom isolation procedure. Total RNA from each plate well was transferred to a preamplification plate. Fluidigm's 96.96 Dynamic ArrayTM (Fluidigm, Amsterdam, the Netherlands) technology was used for gene expression analyses by quantitative reverse transcription polymerase chain reaction (qRT-PCR, performed by Quintiles/Expression Analysis, Durham, NC)89. Standard TaqManTM Assays (Applied Biosystems/ThermoFisher Scientific, Foster City, CA) were used to assess the expression of 93 genes selected based on their selectivity and sensitivity to important hepatic receptors known to be modulated by environmental chemicals; importance in human hepatocyte functionality; and hepatotoxicity. […]

| Compound | outcome | AC50 |
| --- | --- | --- |
| CC(C)(O)c1ccc(CNC(=O)c2cccnc2Oc2ccc3nonc3c2)cc1 | inactive |  |
| CCCOC(=O)c1cc(O)c(O)c(O)c1 | inactive |  |
| CCOC(=O)O[C@H](C)OC(=O)c1ccc2c(c1)cc(C(=O)NC1CCN(C(C)C)CC1)n2Cc1cc(-c2ccc(Cl)s2)on1 | inactive |  |
| CC(=O)N1CCN(c2ccc(OC[C@H]3CO[C@](Cn4ccnc4)(c4ccc(Cl)cc4Cl)O3)cc2)CC1 | inactive |  |
| O=C=NCCCCCCN=C=O | inactive |  |
| Cc1ccc(C(C)C)cc1 | inactive |  |
| CCCCOC(=O)c1ccc(O)cc1 | inactive |  |
| CCN(CC)C(=O)c1cc(S(=O)(=O)Cc2ccccc2)c(N2CCC(c3ccccc3)CC2)cc1N(CC)CCN(C)C | inactive |  |
| NC(=O)c1nc(-c2cccc(-c3cc(F)ccc3OCC(F)(F)C(F)(F)F)c2)n[nH]1 |  | 77.2 µM (active) |
| O=c1c(-c2ccc(O)cc2)coc2cc(O)cc(O)c12 | inactive |  |
| CC1(C)NC(=O)N(c2ccc([N+](=O)[O-])c(C(F)(F)F)c2)C1=O | inactive |  |
| CO[C@H]1/C=C/O[C@@]2(C)Oc3c(C)c(O)c4c(O)c(c(/C=N/N5CCN(C)CC5)c(O)c4c3C2=O)NC(=O)/C(C)=C\C=C\[C@H](C)[C@H](O)[C@@H](C)[C@@H](O)[C@@H](C)[C@H](OC(C)=O)[C@@H]1C | inactive |  |
| C[C@]12CC[C@@H]3c4ccc(O)cc4CC[C@H]3[C@@H]1CCC2=O | inactive |  |
| CCCCCCCCCCCCO | inactive |  |
| COc1cc(C(=O)NC2CCN(C)CC2)ccc1Nc1ncc2c(n1)N(C1CCCC1)CC(F)(F)C(=O)N2C |  | 25.4 µM (active) |
| CCCCCCCCOc1ccc(C(=O)c2ccccc2)c(O)c1 | inactive |  |
| COc1cccc([C@H](O)C2CCN(CCc3ccc(F)cc3)CC2)c1OC | inactive |  |
| CCCC(=O)OCCC(C)C | inactive |  |
| CCCCCc1ccc(N)cc1 | inactive |  |
| Cc1ncc(CO)c(CO)c1O | inactive |  |

| Compound | outcome | AC50 |
| --- | --- | --- |
| CCN(Cc1cccnc1)C(=O)c1cccc(Cl)c1[C@]1(C)C(=O)N(Cc2ccc(OC)cc2OC)c2ccc(Cl)cc21 | inactive |  |
| Cc1ccc2oc(CN(Cc3ccccc3)C(=O)Nc3c(F)cc(F)cc3F)c(-c3ccc(Cl)cc3)c2c1 | inactive |  |
| O=CCCCC=O | inactive |  |
| Cc1cc2c(cc1C(F)(F)F)N(C(=O)Nc1ccc(Oc3cccnc3C)nc1)CC2 | inactive |  |
| CCCCCCCC[Si](OCC)(OCC)OCC | inactive |  |
| CC[C@H](NC(=O)c1cc(F)ccc1NS(=O)(=O)c1cccc2cccnc12)c1ccccc1 | inactive |  |
| CCN(Cc1cccc(S(=O)(=O)O)c1)c1ccc(C(=C2C=CC(=[N+](CC)Cc3cccc(S(=O)(=O)O)c3)C=C2)c2ccccc2S(=O)(=O)[O-])cc1 | inactive |  |
| CN1C(=O)N(c2ccccc2Br)Cc2cnc(Nc3ccc4c(c3)OCC(CO)O4)nc21 (stereo not given) |  | 81.6 µM (active) |
| C[C@]12CC[C@@H]3c4ccc(O)cc4CC[C@H]3[C@@H]1CC[C@H]2O | inactive |  |
| Oc1ccc2ccccc2c1 | inactive |  |
| O=c1[nH]sc2ccccc12 | inactive |  |
| Cc1cc(F)ccc1-c1cc(N2CC[C@@H](O)[C@H]2CO)ncc1N(C)C(=O)C(C)(C)c1cc(C(F)(F)F)cc(C(F)(F)F)c1 |  | 76 µM (active) |
| O=C(Nc1ccc(Cl)cc1)Nc1ccc(Cl)c(Cl)c1 |  | 22.9 µM (active) |
| Oc1ccccc1 | inactive |  |
| c1ccc2n[nH]nc2c1 | inactive |  |
| NCc1cccc(C2CCN(C(=O)c3ccc(C#Cc4ccccc4F)o3)CC2)c1 | inactive |  |
| Cc1oc2c(NC(=O)c3c(Cl)cccc3Cl)cccc2c1C(C)(C)O |  | 75.6 µM (active) |
| CC/C(=C(/CC)c1ccc(O)cc1)c1ccc(O)cc1 |  | 68.8 µM (active) |
| c1ccc(C[n+]2cccc3ccccc32)cc1 | inactive |  |
| CCCCCCCCCCCO | inactive |  |
